Laboratory results: PubChem BioAssay AID1159580 (chemical genetic matrix, 2015)
Among all 5,500 compounds or so, about 2,000 (36%) were called active. About 18% were inconclusive and are not listed. Cut-off read from the data, not from the text of the source: active = normalized growth mostly below about 0.91 (no sharp cut-off); inconclusive = no clear call, values can overlap the other calls; inactive = mostly above about 0.92. This is one part of the list.

Test: chemical genetic growth profiling, strain panel (AID 1159580);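 note: tested at 20 µM; growth read once vehicle control cultures reached saturation at 30 °C; 1 = growth at the plate median or of vehicle wells; lower values mean less growth of the strain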
Conditions: S. cerevisiae deletion strains, growth OD
[1] = locus YHR030C, strain SLT2, stronger effect = lower value
[2] = locus YHR079C, strain IRE1, stronger effect = lower value
[3] = locus YJL095W, strain BCK1, stronger effect = lower value
[4] = locus YJR066W, strain TOR1, stronger effect = lower value
[5] = locus YLR113W, strain HOG1, stronger effect = lower value
[6] = locus YNL183C, strain NPR1, stronger effect = lower value
[7] = locus YOR231W, strain MKK1, stronger effect = lower value
[8] = locus YPL256C, strain CLN2, stronger effect = lower value

Measured: normalized growth

COc1cc(OC)c(C(C)=O)c(O)c1C
active: locus YBR009C, strain hhf1, stronger effect = lower value 0.88 | locus YBR023C, strain chs3, stronger effect = lower value 0.905 | locus YCL011C, strain gbp2, stronger effect = lower value 0.905 | locus YDR159W, strain sac3, stronger effect = lower value 0.847 | locus YER155C, strain BEM2 (second series), stronger effect = lower value 0.735 | locus YGL227W, strain vid30, stronger effect = lower value 0.913 | locus YGL240W, strain doc1, stronger effect = lower value 0.812 | locus YLR221C, strain rsa3, stronger effect = lower value 0.884 | locus YLR262C, strain YPT6 (second series), stronger effect = lower value 0.856 | locus YLR320W, strain mms22, stronger effect = lower value 0.87 | locus YML120C, strain ndi1, stronger effect = lower value 0.889 | locus YOR270C, strain vph1, stronger effect = lower value 0.744 | locus YOR290C, strain snf2, stronger effect = lower value 0.83
inactive: locus YAL021C, strain ccr4, stronger effect = lower value 0.991 | locus YAL026C, strain drs2, stronger effect = lower value 0.908 | locus YAL030W, strain snc1, stronger effect = lower value 0.953 | locus YBL061C, strain skt5, stronger effect = lower value 0.923 | locus YBR171W, strain sec66, stronger effect = lower value 0.945 | locus YBR231C, strain swc5, stronger effect = lower value 0.934 | locus YBR279W, strain paf1, stronger effect = lower value 0.951 | locus YCL016C, strain dcc1, stronger effect = lower value 0.956 | locus YCL061C, strain MRC1, stronger effect = lower value 0.937 | locus YCL069W, strain vba3, stronger effect = lower value 0.942 | locus YCR088W, strain abp1, stronger effect = lower value 0.937 | locus YDL005C, strain med2, stronger effect = lower value 0.978 | locus YDL040C, strain nat1, stronger effect = lower value 0.949 | locus YDR001C, strain nth1, stronger effect = lower value 0.939 | locus YDR069C, strain doa4, stronger effect = lower value 0.948 | locus YDR137W, strain rgp1, stronger effect = lower value 0.859 | locus YDR195W, strain ref2 1.13 | locus YDR297W, strain sur2, stronger effect = lower value 0.941 | locus YDR334W, strain swr1, stronger effect = lower value 0.946 | locus YDR335W, strain msn5, stronger effect = lower value 0.95 | locus YDR392W, strain spt3, stronger effect = lower value 0.758 | locus YEL003W, strain gim4, stronger effect = lower value 0.923 | locus YEL037C, strain rad23, stronger effect = lower value 0.938 | locus YEL061C, strain CIN8 (second series), stronger effect = lower value 0.931 | locus YER015W, strain faa2, stronger effect = lower value 0.955 | locus YER016W, strain bim1, stronger effect = lower value 0.954 | locus YER111C, strain swi4, stronger effect = lower value 0.95 | locus YFR010W, strain ubp6, stronger effect = lower value 0.932 | locus YGL167C, strain pmr1, stronger effect = lower value 0.945 | locus YGL173C, strain kem1, stronger effect = lower value 0.921 | locus YGL253W, strain hxk2, stronger effect = lower value 0.935 | locus YHR013C, strain ard1, stronger effect = lower value 0.875 | locus YHR027C, strain rpn1, stronger effect = lower value 0.969 | [1] 0.931 | [2] 0.935 | locus YHR142W, strain chs7, stronger effect = lower value 0.877 | locus YJL092W, strain hpr5, stronger effect = lower value 0.946 | locus YJL095W, strain BCK1 (second series), stronger effect = lower value 0.944 | [3] 0.927 | locus YJL115W, strain asf1, stronger effect = lower value 0.944 | locus YJL129C, strain trk1, stronger effect = lower value 0.903 | locus YJL154C, strain vps35, stronger effect = lower value 0.939 | locus YJL164C, strain tpk1, stronger effect = lower value 0.93 | locus YJL166W, strain qcr8, stronger effect = lower value 0.912 | locus YJL187C, strain SWE1, stronger effect = lower value 0.945 | [4] 0.855 | locus YKL160W, strain elf1, stronger effect = lower value 0.956 | locus YKR026C, strain gcn3, stronger effect = lower value 0.93 | locus YKR091W, strain srl3, stronger effect = lower value 0.946 | locus YLL001W, strain dnm1, stronger effect = lower value 0.939 | locus YLL026W, stronger effect = lower value 0.953 | locus YLL041C, strain sdh2, stronger effect = lower value 0.961 | locus YLR027C, strain aat2, stronger effect = lower value 0.962 | [5] 0.901 | locus YLR258W, strain gsy2, stronger effect = lower value 0.933 | locus YLR342W, strain FKS1, stronger effect = lower value 0.954 | locus YLR357W, strain rsc2, stronger effect = lower value 0.942 | locus YLR370C, strain arc18, stronger effect = lower value 0.938 | locus YLR384C, strain iki3, stronger effect = lower value 0.974 | locus YMR058W, strain fet3, stronger effect = lower value 0.908 | locus YMR125W, strain sto1, stronger effect = lower value 0.984 | locus YMR129W, stronger effect = lower value 0.944 | locus YMR205C, strain PFK2, stronger effect = lower value 0.903 | locus YMR231W, strain pep5, stronger effect = lower value 0.982 | locus YNL071W, strain lat1, stronger effect = lower value 0.919 | [6] 0.887 | locus YNL209W, strain ssb2, stronger effect = lower value 0.96 | locus YNL248C, strain rpa49, stronger effect = lower value 0.917 | locus YNL322C, strain KRE1 (second series), stronger effect = lower value 0.927 | locus YNR049C, strain mso1, stronger effect = lower value 0.937 | locus YOR001W, strain rrp6, stronger effect = lower value 0.95 | locus YOR070C, strain gyp1, stronger effect = lower value 0.937 | locus YOR080W, strain dia2, stronger effect = lower value 0.943 | locus YOR083W, strain WHI5, stronger effect = lower value 0.942 | locus YOR106W, strain vam3, stronger effect = lower value 0.91 | [7] 0.96 | locus YOR265W, strain rbl2, stronger effect = lower value 0.962 | locus YPL051W, strain arl3, stronger effect = lower value 0.972 | locus YPL078C, strain atp4, stronger effect = lower value 0.908 | locus YPL106C, strain sse1, stronger effect = lower value 0.9 | locus YPL240C, strain hsp82, stronger effect = lower value 0.94 | [8] 0.91

COc1cc(O)cc(O)c1C(C)=O
inactive: [1] 0.969 | [2] 0.981 | [3] 0.984 | [4] 0.916 | [5] 0.971 | [6] 0.907 | [7] 0.985 | [8] 0.97
